This is an account of results in PubChem BioAssay (NCI).

The panel holds about 83,000 compounds, 20% with a hit somewhere; the sample as a whole holds those more often.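 The test compound was applied at a single concentration to cells in 96-well plates for 48 hours, and percent growth was recorded.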 Values without a mark were called inactive. Activity calls are given as the source filed them. Rule for the calls: active = growth percent below 10; inactive = the rest.

Among the test systems are NCI-H23 lung; NCI-H226 lung; NCI-H322M lung; HOP-62 NSCLC; NCI-H460 lung; NCI-H522 lung; A549/ATCC NSCLC; 786-0 renal; COLO 205 colon; HOP-92 NSCLC.
Assay in all cases: NCI-60 one-dose screen, 48 h (100 = growth as untreated, 0 = no growth, -100 = all killed)
Holding throughout (conditions): 10 µM unless noted

On to `Cn1cc(-c2cc3nc(-c4cn(C)c5ncccc45)cc(N)n3n2)c2ccccc21`, for which the growth is 55.6% in the assay on NCI-H23 lung; -21.6% (active) in the assay with NCI-H226 lung; 37% in the assay with NCI-H322M lung; -13.6% (active) in the assay on HOP-62 NSCLC; 3.16% (active) in the assay with NCI-H460 lung; -4.18% (active) in the assay on NCI-H522 lung. Further, the growth with A549/ATCC NSCLC is 15.2%; in the assay with 786-0 renal, -52.9% (active); in the assay on COLO 205 colon, 3.03% (active).
With `Cc1nc(Nc2ccccn2)sc1C(=O)CC(SCC(=O)Nc1ccc(Cl)cc1)c1ccccc1F` (stereo unspecified), the growth in the assay with NCI-H23 lung was -0.749% (active); in the assay on NCI-H226 lung, 48%; with NCI-H322M lung it was 19.6%; in the assay with HOP-62 NSCLC, 10.1%; in the assay with NCI-H460 lung it was 6.78% (active); in the assay with NCI-H522 lung it was -12.8% (active). Besides, the growth was 6.38% (active) in the assay with A549/ATCC NSCLC, 10.9% in the assay on 786-0 renal and -49.7% (active) in the assay on COLO 205 colon.
Turning to `O=C1/C(=C/C2=Cc3ccccc3OC2)SC(=S)N1c1ccccc1F`, the growth in the assay on NCI-H23 lung is 103%; in the assay on NCI-H226 lung, 101%; with NCI-H322M lung it was 105%; in the assay with NCI-H460 lung, 121%; with HOP-92 NSCLC, 61.6%; with NCI-H522 lung it was 92.6%. The growth with A549/ATCC NSCLC was 96.7%; with 786-0 renal, 87.4%; in the assay on COLO 205 colon it was 116%.
As for `COc1ccc(-c2ccc(SCC(=O)NCCc3ccc(S(N)(=O)=O)cc3)nn2)cc1`, the growth is 64.2% with NCI-H23 lung; 77% in the assay with NCI-H226 lung; 96.2% in the assay with NCI-H322M lung; 81.3% with HOP-62 NSCLC; 107% in the assay with NCI-H460 lung; 70% with NCI-H522 lung. In addition, the values for the growth with A549/ATCC NSCLC, in the assay on 786-0 renal and in the assay on COLO 205 colon were 86.6%, 85.8% and 95.4%, respectively.
As for `NS(=O)(=O)c1ccc(-n2cc(-c3cccc(NC(=O)c4cc(Cl)cc(Cl)c4)c3)nn2)cc1`, the growth was 41.2% with NCI-H23 lung; 105% with NCI-H226 lung; 51.2% with HOP-62 NSCLC; 43.7% in the assay with NCI-H460 lung; 98.4% with HOP-92 NSCLC; 75.5% in the assay with NCI-H522 lung. Moreover, the growth with A549/ATCC NSCLC is 27.1%; in the assay on 786-0 renal, 79.9%; in the assay with COLO 205 colon, 76.4%.
As for `Cc1cccc(NC(=O)[C@]23CCC(C)(C)CC2C2=CCC4[C@@]5(C)C[C@@H](O)[C@H](O)[C@@](C)(CO)C5CC[C@@]4(C)[C@]2(C)CC3)c1` (stereo partly specified), the growth with NCI-H23 lung was -27.7% (active); with NCI-H226 lung it was -17.8% (active); in the assay with HOP-62 NSCLC, 50.9%; with NCI-H460 lung it was -18.3% (active); in the assay on HOP-92 NSCLC it was -24.8% (active); in the assay on NCI-H522 lung, 10.8%. Moreover, the growth with A549/ATCC NSCLC is 21.1%; in the assay with 786-0 renal, 22.7%; in the assay on COLO 205 colon, -31.7% (active).
On to `NS(=O)(=O)c1ccc(N=Nc2c(O)n(CC(=O)Nc3ccccc3)c3ccccc23)cc1`, for which the growth in the assay with NCI-H23 lung is -19.1% (active); with NCI-H226 lung it was 25.3%; in the assay with HOP-62 NSCLC it was 10.8%; in the assay with NCI-H460 lung it was 4.09% (active); with HOP-92 NSCLC, 77.3%; with NCI-H522 lung, 31.6%. In addition, the growth is 0.913% (active) in the assay on A549/ATCC NSCLC, 1.52% (active) in the assay on 786-0 renal and 27.6% with COLO 205 colon.
For `O=C1c2c(c3c4cc(F)ccc4oc3c3[nH]c4ccc(Br)cc4c23)C(=O)N1O`, the growth in the assay with NCI-H23 lung was 7.64% (active); with NCI-H226 lung it was 61.8%; in the assay on HOP-62 NSCLC it was 19.4%; in the assay on NCI-H460 lung, 5.53% (active); in the assay on HOP-92 NSCLC, -39.4% (active); in the assay with NCI-H522 lung, -18% (active). The results for the growth in the assay on A549/ATCC NSCLC, with 786-0 renal and with COLO 205 colon were 69.2%, 15.5% and 67.9%, respectively.
Take `COc1cccc(-c2c(C#N)c(-c3ccc(Cl)cc3)nc3n[nH]c(-c4ccc(Cl)cc4)c23)c1`: the growth was 64.5% in the assay on NCI-H23 lung; 47.8% in the assay on NCI-H226 lung; 53.8% in the assay with HOP-62 NSCLC; 34.3% in the assay with NCI-H460 lung; -5.01% (active) in the assay with HOP-92 NSCLC; 43.8% with NCI-H522 lung. Also, the growth in the assay with A549/ATCC NSCLC is 41.9%; with 786-0 renal, 46.1%; in the assay on COLO 205 colon, 3.25% (active).
`COc1ccc(-c2nc3cc(C)ccc3n2CC(=O)N=Nc2c(O)[nH]c3ccccc23)cc1`: the growth was -10.8% (active) in the assay with NCI-H23 lung; -35.5% (active) in the assay on NCI-H226 lung; 10.4% with HOP-62 NSCLC; -17.7% (active) with NCI-H460 lung; 42.1% with NCI-H522 lung; -34% (active) in the assay with A549/ATCC NSCLC. The growth was 60.8% in the assay on 786-0 renal and 7.85% (active) with COLO 205 colon.
On to `CC(C)C(C(=O)O)n1c(O)c(/C=C2/C=c3cc4c(cc3=NC2=O)OCO4)sc1=S` (stereo unspecified), for which the growth was 98.4% with NCI-H23 lung; 101% in the assay with NCI-H226 lung; 103% in the assay with NCI-H322M lung; 114% in the assay with NCI-H460 lung; 99.4% with NCI-H522 lung; 110% with A549/ATCC NSCLC. The growth was 105% in the assay on 786-0 renal and 115% in the assay with COLO 205 colon.
In the case of `O=C(N1c2ccccc2Sc2ccccc21)n1ccc2cccnc21`, the growth in the assay on NCI-H23 lung was 77.9%; in the assay on NCI-H226 lung, 81%; in the assay on HOP-62 NSCLC, 77.5%; in the assay on NCI-H460 lung, 48.7%; in the assay on NCI-H522 lung it was 56.3%; in the assay with A549/ATCC NSCLC it was 75.8%. Also, the growth in the assay on 786-0 renal was 77.4%; in the assay with COLO 205 colon, 62.8%.
On to `CCOc1ccc(-c2c(C#N)c(-c3ccc(Cl)cc3)nc3n[nH]c(-c4ccc(Cl)cc4)c23)cc1OC`, for which the growth in the assay with NCI-H23 lung was 70.1%; with NCI-H226 lung it was 59.1%; with HOP-62 NSCLC, 68.7%; with NCI-H460 lung it was 42.3%; with HOP-92 NSCLC, 36.7%; in the assay with NCI-H522 lung it was 64.9%. The growth with A549/ATCC NSCLC was 55.4%; in the assay on 786-0 renal, 65.3%; in the assay with COLO 205 colon it was 29%.
`Nc1cc2ccccc2c(=O)n1NC(=O)c1ccc(I)cc1`: the growth was 97.3% with NCI-H23 lung; 99.9% in the assay on NCI-H226 lung; 98.5% in the assay on HOP-62 NSCLC; 100% in the assay on NCI-H460 lung; 106% in the assay with HOP-92 NSCLC; 93.1% with NCI-H522 lung. In addition, the growth in the assay with A549/ATCC NSCLC is 94.6%; in the assay on 786-0 renal it was 99.3%; in the assay with COLO 205 colon it was 105%.
Regarding `Cc1cc2nc3c4ccccc4n(CC4=NCCN4)c3nc2cc1C`, the growth is -56% (active) in the assay with NCI-H23 lung; 23.9% in the assay on NCI-H226 lung; -72.5% (active) with HOP-62 NSCLC; -84.1% (active) with NCI-H460 lung; 2.32% (active) in the assay on NCI-H522 lung; -85.2% (active) in the assay with A549/ATCC NSCLC. The growth is -97% (active) in the assay on 786-0 renal and 43.8% with COLO 205 colon.
